Results from PubChem BioAssay (EPA / NIEHS).
Calls of active or inactive are those of the source. How the source made its calls: active means hit-call score of the fitted dose curve at least 0.9, where 1 is the maximum; inactive means score below 0.9.

Target: Hepatocyte nuclear factor 3-beta (Homo sapiens) (UniProt Q9Y261)
Experiment: ATG_FoxA2_CIS: Attagene CIS-FACTORIAL HepG2 Assay for human Forkhead box A2 (FOXA2) (AID 2282942)
Settings: HepG2 cis-reporter transcription factor activity, 24 h; actives raise or lower the signal
Procedure: ATG_CIS is a cell-based, multiplexed-readout assay that uses HepG2, a human liver cell line, with measurements taken at 24 hours after chemical dosing in a 24-well plate.ATG_FoxA2_CIS is one of 52 assay component(s) measured or calculated from the ATG_CIS assay. It is designed to make measurements of mRNA induction, a form of inducible reporter, as detected with fluorescence intensity signals by Reverse transcription polymerase chain reaction (RT-PCR) and Capillary electrophoresis technology.Data from the assay component ATG_FoxA2_CIS was analyzed into 1 assay endpoint. This assay endpoint, ATG_FoxA2_CIS, was analyzed with bidirectional fitting relative to DMSO as the negative control and baseline of activity. Using a type of inducible reporter, measures of mRNA for gain or loss-of-signal activity can be used to understand the reporter gene at the transcription factor-level as they relate to the gene FOXA2. Furthermore, this assay endpoint can be referred to as a primary readout, because this assay has produced multiple assay endpoints where this one serves a reporter gene function. To generalize the intended target to other relatable targets, this assay endpoint is annotated to the dna binding intended target family, where the subfamily is forkhead box protein.
Human liver HepG2 cells are transiently transfected with multiple reporter transcription units (MRTUs) in 6-well plates using FuGene 6 reagent (Roche; 3 ml FuGene/1 mg DNA). The MRTU constructs are regulated by a cis-regulating element (promoter). […] A major difference between the CIS and TRANS system is that in CIS activities of endogenous TFs are measured, whereas the TRANS assay evaluates changes in activities of exogenous, chimeric NR-Gal4 proteins. […] At the end of 24 hour incubation, total RNA was isolated using TriZol reagent (Invitrogen). The isolated RNA is then reverse-transcribed using oligo(dT) primer and Mo-MLV reverse transcriptase (Invitrogen) with DNAse I (Ambion) treatment for 30 min. The one-tenth of the produced cDNA was amplified by PCR using Taq DNA polymerase (Invitrogen) and two reporter sequence-specific primers. The PCR products were fluorescently labeled by primer extension with 6-arboxyfluorescein (6-FAM) 5'-labeled reporter sequence-specific primer (2 min at 95 C, 20 s at 68 C and 10 min at 72 C) and these products were digested with 5U of HpaI (New England Biolabs) for 2h at 37 C. The fragments were purified using Qiaquick PCR columns (Qiagen), analyzed on an ABI 3130xL genetic analyzer (Applied Biosystems) with peak positions identified by using a set of X-rhodamine (ROX)-labeled MapMarker1000 molecular weight standards (BioVentures). The raw capillary electrophoresis data was processed using Attagraph software (Attagene).

Hepatocyte nuclear factor 3-beta (Homo sapiens), sequence (Q9Y261 whole entry, looked up): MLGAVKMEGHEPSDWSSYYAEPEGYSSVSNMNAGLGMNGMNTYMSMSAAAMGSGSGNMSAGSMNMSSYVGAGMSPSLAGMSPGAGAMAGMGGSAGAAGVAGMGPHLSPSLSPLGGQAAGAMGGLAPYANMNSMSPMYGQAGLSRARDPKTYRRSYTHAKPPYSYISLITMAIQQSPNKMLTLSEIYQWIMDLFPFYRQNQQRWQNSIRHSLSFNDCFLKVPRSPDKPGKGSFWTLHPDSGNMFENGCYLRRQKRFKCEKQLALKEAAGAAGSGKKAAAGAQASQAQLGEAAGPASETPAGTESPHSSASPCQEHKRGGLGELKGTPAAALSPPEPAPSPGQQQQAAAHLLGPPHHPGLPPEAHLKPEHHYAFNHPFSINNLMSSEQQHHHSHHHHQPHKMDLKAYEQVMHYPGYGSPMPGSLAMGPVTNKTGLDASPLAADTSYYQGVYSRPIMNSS

Structure (SMILES) | outcome | AC50
O=C(Nc1ccccc1)c1ccccc1O | inactive | 
COc1ccc(-c2coc3cc(O)ccc3c2=O)cc1 | inactive | 
CCCCCCCCCCOS(=O)(=O)O | inactive | 
Cn1c(=O)[nH]c2ncn(C)c2c1=O | inactive | 
Oc1ccc(Cl)cc1Cc1cc(Cl)ccc1O | inactive | 
OCCCS | inactive | 
Nc1nc2ccccc2[nH]1 | inactive | 
CCC(CO)CO | inactive | 
Cc1cc(O)c(Cl)c(C)c1Cl | inactive | 
CCCCCCCCC(=O)OCC | inactive | 
COc1cc(C)ccc1C(C)C | inactive | 
O=CC1CC1 | inactive | 
CCCCCCCCCCCCCCCC[N+](C)(C)CC | inactive | 
Nc1cccc(C(F)(F)F)c1 | inactive | 
[Cl][In]([Cl])[Cl] | inactive | 
O=C(/C=C/C=C/c1ccc2c(c1)OCO2)N1CCCCC1 | inactive | 
COc1c2ccoc2cc2oc(=O)ccc12 | inactive | 
N#CCc1ccc(Cl)cc1Cl | inactive | 
Cc1ccc(C(C)(C)C)cc1 | inactive | 
Nc1ccc(N)c(Cl)c1 | inactive | 

Structure (SMILES) | outcome | AC50
O=C(O)c1cc(Cl)cc([N+](=O)[O-])c1Cl | inactive | 
CC/C=C\C/C=C\C/C=C\CCCCCCCC(=O)O | inactive | 
CC(C)c1ccc2c(c1)CC[C@H]1[C@](C)(CN)CCC[C@]21C | inactive | 
NC(CO)(CO)CO | inactive | 
COCc1c(C(C)C)nc(C(C)C)c(/C=C/[C@@H](O)C[C@@H](O)CC(=O)O)c1-c1ccc(F)cc1 | inactive | 
CCCCCC/C=C\CCCCCCCC(=O)O | inactive | 
CCCCCCCCCCc1ccccc1 | inactive | 
Cc1ccc(C(C)c2ccc(C)c(C)c2)cc1C | inactive | 
O=c1n(CCO)c(=O)n(CCO)c(=O)n1CCO | inactive | 
C=CC(C)(CCC=C(C)C)OC(=O)CC(C)C (stereo not given) | inactive | 
Nc1ccc2cc3ccccc3cc2c1 | inactive | 
CCCCOCCOC(=O)COc1nc(Cl)c(Cl)cc1Cl | inactive | 
C=COCCCC | inactive | 
COc1ccc(C(Cl)=C(c2ccc(OC)cc2)c2ccc(OC)cc2)cc1 | inactive | 
CC(C)(C)C(=O)C=Cc1ccc(Cl)cc1 |  | 178 µM (active)
CC(=O)OCC(C)OC(C)=O (stereo not given) | inactive | 
CCN(CC#N)c1cccc(C)c1 | inactive | 
Cc1ccc(C2OC[C@@H]3OC(c4ccc(C)cc4)O[C@H]([C@H](O)CO)[C@@H]3O2)cc1 (stereo not given in full) | inactive | 
O=c1[nH]c(=O)c2[nH]c(=O)[nH]c2[nH]1 | inactive | 
O=C(OCC1CCC2OC2C1)C1CCC2OC2C1 (stereo not given) | inactive | 
